Bioassay records (PubChem BioAssay)
rCAG binder = binds r(CAG) RNA repeats; r(CAG) RNA repeat, TO-PRO-1 dye displacement fluorescence; AID 651821; actives 1.3% (n = 370,000); inhibition, % at 3 µM;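 active means inhibition above the plate cutoff, the mean of all test compounds on that plate plus 3 SD, cut at about 35% in these data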;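 further: higher means more dye released from RNA so lower well fluorescence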
MBD2 DNA inh = inhibitors of human MBD2 binding to methylated oligonucleotide. Q9UBB5. TR-FRET. inhibition, % at 4.4 µM. actives 0.31% (n = 370,000). AID 686964; in the data active means inhibition above about 13%
UHRF1 MBD2 ctr = human UHRF1 methylated DNA binding inhibitors; Q96T88; UHRF1 binding to methylated oligo, TR-FRET; inhibition, % at 4.4 µM; actives 0.75% (n = 370,000); AID 687016; in the data active means inhibition above about 21%;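 further: UHRF1 SRA domain binding a hemimethylated CpG hairpin DNA probe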
Target sequence (Q96T88 whole entry, looked up, the tested form may be a part): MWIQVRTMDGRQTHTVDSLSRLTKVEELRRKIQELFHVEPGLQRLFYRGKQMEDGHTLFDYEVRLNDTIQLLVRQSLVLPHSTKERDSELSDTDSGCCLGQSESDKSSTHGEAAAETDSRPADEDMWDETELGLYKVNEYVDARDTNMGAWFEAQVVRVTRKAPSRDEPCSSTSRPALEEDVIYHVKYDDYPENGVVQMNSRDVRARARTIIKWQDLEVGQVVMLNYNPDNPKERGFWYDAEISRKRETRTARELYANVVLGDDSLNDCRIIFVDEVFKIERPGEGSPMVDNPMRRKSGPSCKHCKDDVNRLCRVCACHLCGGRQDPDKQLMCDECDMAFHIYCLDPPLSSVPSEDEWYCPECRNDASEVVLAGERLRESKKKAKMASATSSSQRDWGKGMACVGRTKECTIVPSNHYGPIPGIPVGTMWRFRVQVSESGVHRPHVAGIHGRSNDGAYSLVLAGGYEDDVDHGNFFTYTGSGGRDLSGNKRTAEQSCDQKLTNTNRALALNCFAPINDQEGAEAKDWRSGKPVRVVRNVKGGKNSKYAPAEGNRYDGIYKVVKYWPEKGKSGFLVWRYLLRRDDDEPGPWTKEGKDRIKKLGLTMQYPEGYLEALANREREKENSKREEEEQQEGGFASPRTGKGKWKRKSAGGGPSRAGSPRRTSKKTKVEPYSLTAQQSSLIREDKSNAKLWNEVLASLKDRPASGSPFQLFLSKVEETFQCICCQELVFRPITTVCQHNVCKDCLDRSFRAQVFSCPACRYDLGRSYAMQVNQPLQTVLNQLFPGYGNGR
DNMT1 block = inhibitors of human DNMT1. P26358. DNMT1 molecular beacon, Hinp1I cleavage, fluorescence. inhibition (reported as % activation of signal), % at 10 µM. actives 0.83% (n = 360,000); in the data active means inhibition above about 50%
LEDGF integ inh = blocks HIV-1 LEDGF/p75-dependent DNA integration | actives 0.64% (n = 370,000) | TR-FRET IN-LEDGF/p75 DNA integration, Eu/Cy5 | inhibition, % at 3.7 µM | AID 743269;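 active means inhibition above the screen-wide mean plus 3 SD, cut at about 13% in these data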;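 further: signal is the Cy5 over europium emission ratio at 671 and 618 nm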
PG9 Ab binder = binds the HIV-1 gp120 antibody PG9. actives 0.43% (n = 360,000). inhibition, % at 6.7 µM. TR-FRET gp120-PG9 antibody binding; in the data active means inhibition above about 8.5%
rCAG bind conf = r(CAG) RNA repeat binding, confirmation; TO-PRO-1 dye displacement fluorescence; actives 70% (n = 4,300); inhibition, % at 3 µM; shares compounds with rCAG binder;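 active means inhibition above a per-plate cutoff, the mean inhibition of sample wells plus 3 SD, cut at about 35% in these data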;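 further: loss of TO-PRO-1 fluorescence as compound displaces dye from 1x1 AA loop RNA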
DNA CAG counter = counter-screen for rCAG RNA binders: DNA CAG dye complex inhibitors; shares compounds with rCAG binder; d(CAG) DNA oligo TO-PRO-1 dye displacement, fluorescence; inhibition, % at 3 µM; actives 94% (n = 4,300);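 active means inhibition above its plate's cutoff, the mean test-well inhibition plus 3 SD, cut at about 4.8% in these data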;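 further: hits displace the dye from DNA and so lower well fluorescence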
UHRF1 DNA bind = counter-screen for MBD2 inhibitors: human UHRF1 methylated DNA binding inhibitors; shares compounds with MBD2 DNA inh; UHRF1 binding to methylated oligonucleotide, TR-FRET; inhibition, % at 4.4 µM; actives 25% (n = 1,000); in the data active means inhibition above about 21%;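 further: UHRF1 SRA domain binding a labeled hemimethylated CpG hairpin DNA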
MBD2 DBD conf = MBD2-DBD methyl-DNA binding inhibition, TR-FRET confirmation; shares compounds with MBD2 DNA inh; actives 26% (n = 1,000); AID 720531; TR-FRET MBD2-DBD binding to methylated oligonucleotide; inhibition, % at 4.4 µM
IN multimer act = HIV-1 integrase multimerization activation, counter-screen; shares compounds with LEDGF integ inh; TR-FRET HIV-1 integrase multimerization, biochemical; activation, % at 7.7 µM; actives 17% (n = 2,000); AID 1053131; in the data active means activation above about 8.9%
TRFRET interf = counter-screen for LEDGF/p75 integration inhibitors: TR-FRET optical interference; inhibition, % at 7.7 µM; shares compounds with LEDGF integ inh; AID 1053135; 2,000 tested, under 10 active; TR-FRET optical interference counterscreen, HIV-1 IN multimerization;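 active means inhibition above the mean over all tested compounds plus 3 SD, which no compound reached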
LEDGF integ conf = LEDGF/p75-dependent HIV-1 integration inhibition, confirmation | shares compounds with LEDGF integ inh | TR-FRET LEDGF/p75-dependent HIV-1 integration, biochemical | inhibition, % at 3.7 µM | actives 36% (n = 2,000)
Numbers stand for hits; n = inactive; x = no result given. An excerpt weighted towards active compounds, which were near 3.5% of everything screened. Unless noted, no stated cut-off is given here; in the data, active means inhibition above about 14%; inactive means the rest.

SMILES | rCAG binder | MBD2 DNA inh | UHRF1 MBD2 ctr | DNMT1 block | LEDGF integ inh | PG9 Ab binder | rCAG bind conf | DNA CAG counter | UHRF1 DNA bind | MBD2 DBD conf | others
C1=CC(Cc2cncs2)c2ccccc21 (stereo unspecified) | n | n | n | n | n | n | x | x | x | x
CN(C)C1C(=O)C(C(N)=O)=C(O)C2(O)C(=O)C3=C(O)c4c(O)cccc4C(C)(O)C3C(O)C12 (stereo unspecified) | 73 | 31 | 71 | 53 | 53 | n | n | 9.1 | n | n | IN multimer act=21;TRFRET interf=n;LEDGF integ conf=23
CN(C)Cc1c[nH]c2cc([N+](=O)[O-])ccc12 | n | 19 | n | n | n | n | x | x | n | n
CCC1=Nc2cc(C(=O)N3CCC4(CC3)OCCO4)ccc2Sc2ccc(C)cc21 | n | 21 | n | n | n | n | x | x | n | n
CN1C(=O)/C(=C/C=C/c2ccco2)C(=O)NC1=S | 35 | 23 | 72 | 94 | 60 | n | n | 7.8 | 62 | 22
Cc1ccc(N2C(=O)NC(=O)/C(=C\C=C\c3ccco3)C2=O)cc1C | 36 | n | n | 66 | 29 | n | n | 6.2 | x | x | IN multimer act=n;TRFRET interf=n;LEDGF integ conf=34
CN(C)c1ccc(/C=C/C=C2/C(=O)NC(=O)N(c3ccccc3)C2=O)cc1 | n | n | n | n | n | n | x | x | x | x
COC(=O)CC1(CC(=O)OC)C(=O)NC(=O)NC1=O | n | n | n | n | n | n | x | x | x | x
CN1C(=O)NC(=O)/C(=C\C=C\c2ccccc2[N+](=O)[O-])C1=O | n | n | n | x | n | n | x | x | x | x
CC1(CCCc2ccc(N(CCCl)CCCl)cc2)NC(=O)NC1=O (stereo unspecified) | n | n | n | n | n | n | x | x | x | x
CSc1ccccc1NP1(=O)OCC(C)([N+](=O)[O-])CO1 (stereo unspecified) | n | n | n | n | n | n | x | x | x | x
COc1cc2c(ccc3c4cc(OC)c(OC)cc4c[n+](C)c23)cc1O | n | 88 | 24 | n | n | n | x | x | 56 | 100
Cc1ccc2c(C)c3ccc4ccccc4c3c[n+]2c1 | n | 72 | 27 | n | n | n | x | x | 43 | 83
COC(=O)CC1(CC(=O)OC)C(=O)N(c2ccccc2)C(=O)N(c2ccccc2)C1=O | n | 55 | n | n | n | n | x | x | n | n
C=CCN1C(=O)NC(=O)/C(=C/C=C/c2ccccc2)C1=O | n | n | n | n | n | n | x | x | x | x
CN1CC(C(=O)c2cccc(C(F)(F)F)c2)C(c2ccc(Cl)cc2)C1 (stereo unspecified) | n | n | n | n | n | n | x | x | x | x
Oc1ccc(O)c2c1C1(Cl)C(Cl)=C(Cl)C2(Cl)C1(Cl)Cl | n | n | n | n | n | n | x | x | x | x
O=C1NC(=O)N(Cc2ccco2)C(=O)/C1=C/C=C/c1ccco1 | 50 | 74 | 100 | 97 | 92 | n | n | 14 | 55 | 30 | IN multimer act=n;TRFRET interf=n;LEDGF integ conf=56
Cc1ccc(OCCn2cccc2/C=C2/C(=O)NC(=O)N(Cc3ccco3)C2=O)cc1 | 36 | n | 64 | 61 | 58 | n | n | 8.7 | x | x | IN multimer act=n;TRFRET interf=n;LEDGF integ conf=37
